Here are results for 33 compounds from PubChem BioAssay AID540256 (National Center for Advancing Translational Sciences (NCATS), 2011).

Each structure is given as a SMILES string. The whole screen tested about 300,000 compounds, of which about 3,700 (1.2%) were called active. Not shown: some 20% with an inconclusive outcome. The call rests on the fitted dose curve; tested in HEK293 cells. The list comes from a sample in which actives are over-represented; it also holds similar structures and randomly drawn compounds.
On the % scale 0 is the no-effect control and ±100 the full control effect; potency means the concentration at half of the fitted maximal effect.

The assay in a line: qHTS for Inhibitors of binding or entry into cells for Lassa Virus. Further: nearly all actives have a fitted effect of over 50% in size. To be noted: Lassa virus pseudotype entry inhibition, cell reporter; series mostly up to 37.9 µM; activity change, negative = inhibition: at the top concentration. (qHTS replaces the single test concentration by a dilution series.)
With `O=S(=O)(O)c1cc2onnc2c2ccccc12`, the “activity change, negative = inhibition” value was 1.68% [at 46.1 µM] (inactive). In the case of `CCN(CC)S(=O)(=O)c1ccc(N(C)Cc2ccc(C(F)(F)F)cc2)nc1`, the Potency was 4.47 µM (active).

As to `COCCN(C(=O)C(C)N1C(=O)c2ccccc2C1=O)c1c(N)n(CC(C)C)c(=O)[nH]c1=O` (stereo not drawn), the “activity change, negative = inhibition” value was 10.8% (inactive). Regarding `COc1ccc(C(CNC(=O)c2cc3c(s2)CCCC3)N2CCOCC2)cc1` (stereo not drawn), the “activity change, negative = inhibition” value is -8.98% [at 46.1 µM] (inactive).

Consider `COc1cc2cc(C(=O)N/N=C/c3cccc(OC)c3OC)[nH]c2cc1OC`, for which the “activity change, negative = inhibition” value was -18.4% [at 46.1 µM] (inactive). With `S=C(Nc1cccc(Br)c1)N1CCn2cccc2C1c1cccnc1` (stereo not drawn), the Potency was 7.94 µM (active). Take `Cc1cc(C)c2nc(NC(=O)c3ccc4c(c3)OCO4)sc2c1`: the “activity change, negative = inhibition” value was -1.22% (inactive).

With `O=c1c(-c2cccc(Cl)c2)c[nH]n1-c1ccccc1`, the “activity change, negative = inhibition” value is -0.387% (inactive). Consider `CC(=NNC(=O)c1ccncc1)c1ccc(Cl)c(Cl)c1`, for which the “activity change, negative = inhibition” value is 0.42% [at 46.1 µM] (inactive). `COC(=O)Nc1nc2ccc(Sc3ccccc3)cc2[nH]1`: the “activity change, negative = inhibition” value is 9.81% (inactive). As to `COc1cc(/C=C/c2ccc(/C=C/c3cc(OC)c(OC)c(OC)c3)cc2)cc(OC)c1OC`, the Potency was 11.2 µM (active). Take `CC/C(=C(/c1ccccc1)c1ccc(OCC[N+](C)(C)C)cc1)c1ccccc1`: the “activity change, negative = inhibition” value was -15.8% (inactive). `Cc1cccnc1CCNC(=O)C1CCC(=O)N(Cc2cccc(F)c2)C1` (stereo not drawn): the “activity change, negative = inhibition” value was -1.79% (inactive). As for `COC(=O)CNC(=O)c1ccc(OC2CCN(C(=O)C3CC3)CC2)cc1`, the “activity change, negative = inhibition” value is 11.7% [at 46.1 µM] (inactive). `CCc1noc(C)c1C(=O)N1CCCC(N2CCN(c3ccc(F)cc3)CC2)C1` (stereo not drawn): the “activity change, negative = inhibition” value is 5.55% (inactive).

Take `CCOc1ccc(NC(=O)CN(C)C(=O)Cc2sc(C)nc2-c2ccc(F)cc2)cc1OCC`: the “activity change, negative = inhibition” value was 19.5% (inactive). Still for that read-out and setting: the result for `Cc1ccc(S(=O)(=O)c2nc(-c3cccs3)oc2NCc2cccnc2)cc1` reads 2.99% (inactive); that for `O=C(Nc1ccccc1Cl)O/N=C(/c1ccccc1)c1ccccn1`, -5.93% (inactive); that for `CCOC(=O)c1c(NC(=O)C2(C)Cc3ccccc3C(=O)O2)sc2c1CCCC2` (stereo not drawn), -9.46% (inactive). Regarding `Cn1cc(S(=O)(=O)N2CCCCCC2)cc1C(=O)N1CCN(c2ccc(F)cc2)CC1`, the “activity change, negative = inhibition” value is -19.6% [at 46.1 µM] (inactive).

With `Cc1c(Cl)cccc1NC(=S)NCc1ccc2c(c1)OCO2`, the “activity change, negative = inhibition” value was -5.04% (inactive). The same measure, in the same setting: the result for `COc1ccc(C(=O)Nc2ccc(NC(=O)C(C)C)nc2)cc1` reads -17.8% (inactive); that for `CCCn1c(C)cc(-c2csc(NC(=O)CCc3nc4ccccc4c(=O)[nH]3)n2)c1C`, 13.6% (inactive). Take `O=C(COC(=O)c1n[nH]c2ccccc12)Nc1ccccc1Br`: the “activity change, negative = inhibition” value is 3.48% (inactive). With `Cc1c(CCO)c(=O)[nH]n1C(=O)c1c(F)cccc1F`, the Potency is 4.11 µM (active).

Take `Cc1ccc(-c2csc(NC(=O)Cc3cccs3)n2)cc1C`: the Potency was 15.8 µM (active).

Turning to `Cc1nnc(SCC(=O)N2CCc3ccccc3C2)s1`, the “activity change, negative = inhibition” value was 15.2% (inactive). For the compound `CCc1cc(C(N)=O)c(NC(=O)c2ccc(OC)cc2)s1`, the “activity change, negative = inhibition” value was 3.32% (inactive). The same measure, in the same setting: the result for `O=c1[nH]c(CN2CCOCC2)nc2cc(Cl)ccc12` reads -4.94% [at 46.1 µM] (inactive). Turning to `COc1cccc2c1C(=O)c1c(O)c3c(c(O)c1C2=O)CC(O)(C(C)=NNC(=O)c1ccc(Cl)c(Cl)c1)CC3OC1CC(N)C(O)C(C)O1` (stereo not drawn), the Potency was 0.398 µM (active). With `CCN(c1ccccc1)S(=O)(=O)c1ccc(NC(=O)C(C)(C)C)cc1`, the Potency is 14.6 µM (active). As for `CC(OC(=O)c1ccc(Cl)cc1O)C(=O)NCCC1=CCCCC1` (stereo not drawn), the “activity change, negative = inhibition” value is 2.74% (inactive). As for `CCOC(=O)C1(Cc2ccccc2C)CCCN(C(=O)c2ccc(COC)o2)C1` (stereo not drawn), the “activity change, negative = inhibition” value was -19.9% (inactive).
